Screening data deposited in PubChem by National Center for Advancing Translational Sciences (NCATS).
The sample as a whole holds a higher share of hits than the screen did.
FH mod: Identification of activators of human fumarate hydratase by quantitative high-throughput screening | AID 1347055, 2019 | Fumarate hydratase, mitochondrial (Homo sapiens), P07954 | actives 0.22% (n = 54,000) | FH coupled MDH/diaphorase resazurin fluorescence, 15 min | Potency, µM (series often up to 79.9 µM), without a hit: at the top dose activity change, negative = inhibition, hits mostly inhibitors; further: the screen sought activators but most active calls are inhibition curves; nearly all actives have a fitted effect of over 45% in size
Target sequence (P07954 whole entry, looked up): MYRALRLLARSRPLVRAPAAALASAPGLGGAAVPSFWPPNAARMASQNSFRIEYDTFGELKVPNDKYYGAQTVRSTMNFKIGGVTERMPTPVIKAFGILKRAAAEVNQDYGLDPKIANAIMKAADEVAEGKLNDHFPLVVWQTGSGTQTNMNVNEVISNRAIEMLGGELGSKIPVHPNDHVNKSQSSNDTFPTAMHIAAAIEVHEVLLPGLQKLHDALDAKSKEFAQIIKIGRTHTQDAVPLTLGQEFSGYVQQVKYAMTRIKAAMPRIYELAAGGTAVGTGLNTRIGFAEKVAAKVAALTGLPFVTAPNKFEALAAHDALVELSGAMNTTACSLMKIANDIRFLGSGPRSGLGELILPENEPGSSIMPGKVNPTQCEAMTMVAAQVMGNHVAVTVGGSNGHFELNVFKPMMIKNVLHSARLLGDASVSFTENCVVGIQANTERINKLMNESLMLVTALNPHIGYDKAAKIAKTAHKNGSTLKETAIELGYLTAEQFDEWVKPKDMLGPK
NTMT1 inhibitor: Primary qHTS for Inhibitors of N-terminal methyltransferase 1 (NTMT1): MTaseGlo Assay; Potency, µM (highest dose often 114 µM), for inactives: at the highest dose activity change, negative = inhibition, most hits filed as inhibitors; actives 2.5% (n = 59,000); AID 1645870, 2021; N-terminal Xaa-Pro-Lys N-methyltransferase 1 (Homo sapiens), Q9BV86; NTMT1 MTase-Glo SAH luminescence, purified enzyme;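 further: plate controls were DMSO vehicle for no effect and no enzyme for full effect; nearly all actives have a fitted effect of over 65% in size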
p53null 39C kill: qHTS Screen for Compounds that Selectively Target Cancer Cells with p53 Mutations: Cytotoxicity of p53 Null Cells at the Nonpermissive Temperature; H1299 p53-null (neo) cells, 39C, ATPlite viability, 24 h; Potency, µM (doses to about 46.1 µM), inactives show top-dose activity, negative = cell killing, hits mostly cytotoxic; actives 0.97% (n = 55,000); AID 904, 2007;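 further: 0% = DMSO only and -100% = full killing by 100 µM tamoxifen; nearly all actives have a fitted effect of over 50% in size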
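Temperature-shift cytotoxicity format: compound titrations on p53-null or A138V-expressing H1299 cells held 24 hr at 39C, cell ATP then measured, AC50 from Hill model.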
p53null 32C kill: qHTS Screen for Compounds that Selectively Target Cancer Cells with p53 Mutations: Cytotoxicity of p53 Null Cells at the Permissive Temperature; Potency, µM (highest dose often 46.1 µM), without a hit: at the highest dose activity change, negative = cytotoxicity, hits mostly cytotoxic; actives 0.62% (n = 55,000); H1299-neo p53 null cells, ATP luminescence, 24 h, 32C;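 further: 0% = DMSO only and -100% = full killing by 100 µM tamoxifen; nearly all actives have a fitted effect of over 55% in size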
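ATP-content luminescence in p53-null H1299-neo cells after 24 h compound exposure (up to 46 uM) at 32C permissive temperature; 0% and 100% killing set by DMSO and 100 uM tamoxifen; Hill-equation AC50.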
OvCa metastasis: Primary qHTS assay for Inhibitors of ovarian cancer metastasis using an organotypic tumor microenvironment (TME) model. SKOV3ip1-GFP adhesion/invasion on 3D omental model, fluorescence. Potency, µM (highest dose often 45.8 µM), inactives show top-dose activity change, negative = inhibition, usual class: inhibitors. actives 0.1% (n = 46,000);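 further: plate controls were DMSO wells for no effect and tomatine positive control wells for full effect; nearly all actives have a fitted effect of over 65% in size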
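qHTS, 4-pt dose (0.36-46 umol/L); SKOV3ip1-GFP, 1,200 cells/well, no FBS; primary omental fibroblast/mesothelial co-culture 48 h pre-grown; 2 h RT + 16 h 37 C; PBS wash, 4% PFA; GFP count 488/509 nm.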
An asterisk follows results filed as active; i = inactive; ? = inconclusive; · = not tested or not shown; ! = not confirmed by another sample; [ ] = another dose, or the depositor's remark. The call rests on the fitted dose curve; in most records, active means well fitted curve in the direction sought with a large enough effect; inconclusive means small, poorly fitted or top-dose-only effect, or another doubt; inactive means no such curve, though single readings can be large; an effect the other way counts as inactive or inconclusive. Unless noted, on the % scale 0 is the no-effect control and ±100 the full control effect; potency means the concentration at half of the fitted maximal effect.

SMILES | FH mod | NTMT1 inhibitor | p53null 39C kill | p53null 32C kill | OvCa metastasis
COc1ccc(-c2cn3cccnc3n2)cc1NC(=O)Nc1cc(C)ccc1C | 0% | ? | 16µM* | ? | ?
COC(=O)c1cc(C)nc2c1c(=O)nc(SCc1c(C)cc(C)cc1C)n2C1CC1 | ? | -9% | 13µM* | 41% | -7%
CC[C@@H](Oc1cccc(CN(CCCOc2ccc(OC)cc2)c2nc3ccccc3o2)c1)C(=O)O | · | 5% | · | · | ·
CCC1CCCCN1CCCNC(=O)c1cc2c(Cl)nc3ccc(C)cc3c2s1 (centres undefined) | -15% | 28µM* | 20µM* | -3% | ?
COC(=O)Nc1nc2ccc(C(=O)c3ccccc3)cc2[nH]1 | -6%[53.3 µM] | 30µM*! | · | · | 10%
NC1(c2ccc(-c3nc4ccn5c(=O)[nH]nc5c4cc3-c3ccccc3)cc2)CCC1 | 7% | 50µM*! | · | · | -16%
COc1cc(/C=C/c2nc(C#N)c(N3CCCCCC3)o2)cc(OC)c1OC | 28µM* | ? | -20% | -8% | 13%
CCN(CC)CCCCNc1nc2cc(Cl)c(Cl)cc2nc1-c1ccc(-c2cccs2)s1 | 7%[53.3 µM] | 20µM*! | · | · | -13%
O=C(CSc1nccn1Cc1ccc(Cl)cc1)Nc1nc2ccccc2s1 | -22% | 10% | 14µM* | 52% | -9%
NC(=O)CCCSc1nc(N)nc(-c2c(Cl)cc3c4c(cccc24)COC3)n1 | 4% | 4%[57.5 µM] | · | · | ·
Cc1oc(-c2cccc(Cl)c2)nc1CS(=O)(=O)CC(=O)NCc1ccccc1Cl | 3% | 89µM* | -9% | 7% | i
O=C(COc1ccc(Br)cc1)N1CCOCC1 | · | · | 16% | -17% | ·
O=C(OC1C=C(CO)C2C(OC3OC(CO)C(O)C(O)C3O)OC=CC12)c1ccc(O)cc1 (centres undefined) | -9%[53.3 µM] | 11%[29.8 µM] | · | · | ·
CC(C)(C)NC(=O)Nc1nnc(-c2ccncc2)s1 | · | 0% | · | · | ·
O=S(=O)(Nc1ccc2ccccc2c1)c1ccc(NCc2ccc(Br)cc2O)cc1 | · | 8%[57.5 µM] | · | · | ·
Oc1ccc(O)cc1 | 3.5µM* | 35µM* | · | · | ·
O=C(Nc1cccc(Cc2ccccc2)n1)c1ccc(-c2cccc([N+](=O)[O-])c2)o1 | · | -5% | · | · | ·
FC(F)(F)c1cc(-c2ccc(CNc3nc(C4CCCC4)nc4ccccc34)cc2)ccn1 | · | -9%[57.5 µM] | · | · | ·
Cc1ccc(-n2ncc3c(N(C)Cc4ccccc4)ncnc32)cc1 | -22% | -2% | 20% | 13µM* | -4%
CCN(CC)S(=O)(=O)c1ccc2c(c1)c(=O)c(C(=O)NCc1ccccc1)cn2C | -4% | 6% | 13% | 8% | 5%
Cc1cc(Cl)ccc1NC(=S)N1CCN(Cc2ccccc2)CC1 | · | · | 14%[1.84 µM] | 6% | ·
O=C(O)Cn1nnc(-c2ccc(CN(CCCCOc3ccc(CN4CCCC4)cc3)CCc3ccccc3)cc2)n1 | -2% | -6%[57.5 µM] | · | · | ·
CN1CCc2c(sc3c2C(=O)NC(c2ccc(C(C)(C)C)cc2)N3)C1 (centres undefined) | -3% | 79µM* | 20% | -4% | -2%
C/C(=C/CO)CCC1C(C)CCC2C(C)(C)CCCC12C (centres undefined) | -14% | 5%[57.5 µM] | · | · | ·
O=C(Nc1noc2ccccc12)c1c(F)cccc1F | -7% | ? | 10µM* | ? | -7%
Oc1c(I)cc(Cl)c2cccnc12 | 19%[53.3 µM] | 50µM* | · | · | ·
Cc1ccc(-c2nc3n(n2)Cc2ccccc2-3)cc1 | · | · | ? | 8.9µM* | ·
